Test results as given in PubChem BioAssay (NCATS).
“And” between values parts separate entries of the source, which are not always exact repeats. Identical values can stand only once. Results filed as inconclusive are left out. A number with no mark means an inactive call. The source made the active and inactive calls. Calls follow the shape of the dose curve; as a rule, active = well fitted inhibition curve with a large enough effect; inconclusive = small, poorly fitted or top-dose-only effect; inactive = flat fitted curve, though single readings scatter.

test system: NIH3T3; assay: Cytotoxic Profiling of Annotated Libraries Using Quantitative High-Throughput Screening (AID 1296008); conditions: Five cell lines viability, CellTiter-Glo ATP luminescence, 48-72 h; max response: stronger effect = lower value; also: nearly all actives have a fitted effect of over 60% in size
Method in brief: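 Cytotoxicity was measured as CellTiter-Glo ATP luminescence, read after 10 min at room temperature. Compound treatment of the cells lasted 48 or 72 hr at 37 degrees Celsius in a qHTS format.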
% is scaled to controls: 0 for no effect and ±100 for the full control effect; potency is read from the fitted curve at half-maximal effect.

Structure (SMILES)	max response	Potency	outcome
CN1CC(=O)NC1=NC(=O)Nc1cccc(Cl)c1	-5.12%		
Nc1nc(Cl)nc2c1ncn2[C@@H]1O[C@H](CO)[C@@H](O)[C@H]1F		0.166 µM (active)	
O=C1NC(=O)C(=Cc2ccc(-c3ccc(F)cc3O)o2)S1	-4.39%		
CS(=O)(=O)c1ccc(C2=C(c3ccccc3)C(=O)OC2)cc1	-4.55%		inactive
COC(=O)Nc1ccc(-c2nc(N3CCOCC3)c3cnn(C4CCN(C(=O)OC)CC4)c3n2)cc1		4.18 µM (active)	
C[C@@H](N)c1ccc(C(=O)Nc2ccnc3[nH]ccc23)cc1		23.5 µM (active) and 16.4 µM (active)	
Cc1cc(OCCCS(C)(=O)=O)cc(C)c1-c1cccc(COc2ccc3c(c2)OC[C@H]3CC(=O)O)c1	-18.7%		
O=C(CCCN1CCN(c2ccc(F)cc2)CC1)NC1c2ccccc2CSc2ccccc21 (centres undefined)	-3.67%		
CN[C@@H](C)[C@H]1[C@H](O)C[C@@]2(C)[C@@H]3CC[C@H]4C(C)(C)[C@@H](NC)CC[C@@]45C[C@@]35CC[C@]12C			inactive
Cc1ccc(C(=O)N(CCCN)[C@@H](c2nc3cc(Cl)ccc3c(=O)n2Cc2ccccc2)C(C)C)cc1	-42.8%		
CCC(C)SSc1ncc[nH]1 (centres undefined)	-14.8%		
CN(C(Cc1ccc(OS(=O)(=O)c2cccc3cnccc23)cc1)C(=O)N1CCN(c2ccccc2)CC1)S(=O)(=O)c1cccc2cnccc12 (centres undefined)	-12.5%		
O=C(c1ccc(F)c(F)c1Nc1ccc(I)cc1F)N1CC(O)([C@H]2CCCCN2)C1		8.33 µM (active)	
COc1cc2nccc(Oc3ccc(NC(=O)Nc4cc(C)on4)c(Cl)c3)c2cc1OC		9.35 µM (active) and 3.66 µM (active)	
Cc1cc(-c2ncc(CC(=O)Nc3ccc(-c4cnccn4)cn3)cc2C)ccn1	-16.2% and -6.07%		
CC[C@H](CC#N)OC(=O)N[C@@H](C)c1cccc(NC(=O)Nc2ccc(-c3cnco3)c(OC)c2)c1		1.18 µM (active) and 1.3 µM (active)	
CCC(=O)N1CCN(c2ccc(-n3c(=O)ccc4cnc5ccc(-c6cnc7ccccc7c6)cc5c43)cc2C(F)(F)F)CC1		33.2 nM (active) and 237 nM (active)	
COc1nccc(-c2c(-c3ccc(F)cc3)ncn2C2CCC(O)CC2)n1 (centres undefined)	-1.87%		
CCNC(=O)c1noc(-c2cc(C(C)C)c(O)cc2O)c1-c1ccc(CN2CCOCC2)cc1		264 nM (active) and 51.7 nM (active)	
O=C(c1ccc(C=Cc2n[nH]c3ccccc23)cc1)N1CCNCC1		2.35 µM (active)	
CN(C)CCN(C)C(=O)c1ccc(NC(=O)Nc2ccc(-c3nc(N4CCOCC4)c4ccn(CC(F)(F)F)c4n3)cc2)cc1		0.059 µM (active)	
CC(C)n1c(C=C[C@H](O)C[C@H](O)CC(=O)O)c(-c2ccc(F)cc2)c2ccccc21		16.6 µM (active)	
Fc1ccc(CNc2ncnc3ccc(F)cc23)cc1	-22.4%		
Cc1nc2c([nH]1)CCN(C(=O)c1ccc(NC(=O)c3ccccc3-c3ccccc3)cc1)c1ccccc1-2	4.2%		inactive
Cn1cnc(-c2cc3nccc(Oc4ccc(NC(=S)NC(=O)Cc5ccccc5)cc4F)c3s2)c1		11.8 µM (active) and 13 µM (active)	
COc1c(C)c2c(c(O)c1CC=C(C)CCC(=O)OCCN1CCOCC1)C(=O)OC2		5.26 µM (active)	
COc1c(C)cnc(Cn2cnc3c(Cl)nc(N)nc32)c1C		0.526 µM (active)	
